Results filed as inconclusive are left out. Where a call stands in place of a potency, no number is given. Calls of active or inactive are those of the source. Calls come from the whole dose curve; as a rule, active = well fitted cell-killing curve with a large enough effect; inconclusive = small, poorly fitted or top-dose-only effect; inactive = flat fitted curve, though single readings scatter.

The nature of the assay: Cellular viability qHTS for adrenocortical cancer (ACC) cell line NCI-H295R (AID 1963990). Note: nearly all actives have a fitted effect of over 60% in size. Conditions: CellTiter-Glo ATP luminescence, 48 h; series mostly up to 46.1 µM. In outline: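 CellTiter-Glo ATP luminescence, read 48 h after compound addition, measured viability of NCI-H295R adrenocortical cells grown serum-free with ITS. Final concentrations spanned up to 46 uM. Data normalized to DMSO and doxorubicin, fitted for IC50 and maximal response.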
For the molecule `CC(C)(C)C1CCC(CC2=C(O)c3ccccc3C(=O)C2=O)CC1` (configuration not stated), the Potency result is “inactive”.
Take `Cc1nc2n(c(=O)c1CCN1CCC(c3noc4cc(F)ccc34)CC1)CCC[C@H]2O`: the Potency result is “inactive”.
The same measure for `CCC1NC(=O)c2cc(S(N)(=O)=O)c(Cl)cc2N1` (configuration not stated): “inactive”.
With `CCCc1c2oc(C(=O)O)cc(=O)c2cc2c(=O)cc(C(=O)O)n(CC)c12` the entry was “inactive”.
With `NC(=O)NNc1ccccc1`, the Potency entry was “inactive”.
The same measure for `C=CC(=O)Nc1cccc(Nc2nc(Nc3ccc(OCCOC)cc3)ncc2F)c1`: 3.98 µM (active).
Turning to `CCOc1cc2ncc(C#N)c(Nc3ccc(OCc4ccccn4)c(Cl)c3)c2cc1NC(=O)/C=C/CN(C)C`, the Potency was 2 µM (active).
With `CCCCc1ncc(/C=C(\Cc2cccs2)C(=O)O)n1Cc1ccc(C(=O)O)cc1` the entry was “inactive”; with `Cc1c(O)cccc1C(=O)N[C@@H](CSc1ccccc1)[C@H](O)CN1C[C@H]2CCCC[C@H]2C[C@H]1C(=O)NC(C)(C)C`, 6.51 µM (active); with `Cn1cc(-c2cnn3c(N)c(Br)c(C4CCCNC4)nc23)cn1` (configuration not stated), “inactive”.
The same measure for `C[C@]12CCC(=O)C=C1CC[C@@H]1[C@@H]2C(=O)C[C@@]2(C)[C@H]1CC[C@]2(O)C(=O)CO`: “inactive”; for `COc1ccc(-c2oc3ncnc(N)c3c2-c2ccc(NC(=O)Nc3cc(C(F)(F)F)ccc3F)cc2)cc1`: “inactive”.
With `Cc1nnc(C[C@@H]2C=C(c3ccc(Cl)cc3)c3ccccc3-n3c(C)nnc32)o1` the figure was 6.31 µM (active); with `CNCC[C@H](Oc1cccc2ccccc12)c1cccs1`, 18.4 µM (active).
Take `Cc1ccccc1C(=O)Nc1ccc(C(=O)N2CCCC(N(C)C)c3ccccc32)cc1` (configuration not stated): the Potency was 1.64 µM (active).
With `O=C(O)/C=C(\CC(=O)O)C(=O)O` the entry was “inactive”; with `CC[C@]1(O)CC2CN(CCc3c([nH]c4ccccc34)[C@@](C(=O)OC)(c3cc4c(cc3OC)N(C)[C@H]3[C@@](O)(C(=O)OC)[C@H](OC(C)=O)[C@]5(CC)C=CCN6CC[C@]43[C@@H]65)C2)C1` (some centres not stated), 14.1 µM (active).

Source of the values: PubChem BioAssay (NCATS).
